PubChem BioAssay (NCATS)
Records with an inconclusive call do not appear. The source made the active and inactive calls. Calls come from the whole dose curve; as a rule, active = well fitted cell-killing curve with a large enough effect; inconclusive = small, poorly fitted or top-dose-only effect, or effect the other way; inactive = no such curve, though single readings can be large or run the other way.

Legend:
[1] = Quantitative High-Throughput drug screen in 47 multiple myeloma cell lines against the NCATS MIPE library collection: OCIMY5_PLB cell viability assay (AID 1918988); note: nearly all actives have a fitted effect of over 65% in size
Method in brief: (§1)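 Viability after 48 h drug exposure was measured as ATP-dependent luminescence. Cells, 500 per well, sat at 37 °C under 5% CO2; DMSO wells set 100%, media-only wells 0%.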

[2] = Quantitative High-Throughput drug screen in 47 multiple myeloma cell lines against the NCATS MIPE library collection: OPM1_PLB cell viability assay (AID 1918989); note: nearly all actives have a fitted effect of over 40% in size
Method in brief: as §1

[3] = Quantitative High-Throughput drug screen in 47 multiple myeloma cell lines against the NCATS MIPE library collection: SKMM1_PLB cell viability assay (AID 1919863); settings: SKMM1 myeloma viability, CellTiter-Glo ATP, 48 h; viability: hits give low values; note: nearly all actives have a fitted effect of over 35% in size
Method in brief: as §1

[4] = Quantitative High-Throughput drug screen in 47 multiple myeloma cell lines against the NCATS MIPE library collection: XG6_PLB cell viability assay (AID 1919865); note: nearly all actives have a fitted effect of over 40% in size
Method in brief: as §1

[5] = Quantitative High-Throughput drug screen in 47 multiple myeloma cell lines against the NCATS MIPE library collection: XG1_PLB cell viability assay (AID 1919866); note: nearly all actives have a fitted effect of over 35% in size
Method in brief: as §1

[6] = Quantitative High-Throughput drug screen in 47 multiple myeloma cell lines against the NCATS MIPE library collection: VP6_DJ cell viability assay (AID 1919867); note: nearly all actives have a fitted effect of over 40% in size
Method in brief: as §1

[7] = Quantitative High-Throughput drug screen in 47 multiple myeloma cell lines against the NCATS MIPE library collection: UTMC2_PLB cell viability assay (AID 1919868); settings: CellTiter-Glo ATP luminescence, 48 h; viability (% of DMSO control): at 45.8 µM (top of the series); note: nearly all actives have a fitted effect of over 55% in size
Method in brief: as §1

[8] = Quantitative High-Throughput drug screen in 47 multiple myeloma cell lines against the NCATS MIPE library collection: PE2_PLB cell viability assay (AID 1919869); note: nearly all actives have a fitted effect of over 35% in size
Method in brief: as §1

[9] = Quantitative High-Throughput drug screen in 47 multiple myeloma cell lines against the NCATS MIPE library collection: RPMI8226_ATCC cell viability assay (AID 1919871); note: nearly all actives have a fitted effect of over 30% in size
Method in brief: as §1

[10] = Quantitative High-Throughput drug screen in 47 multiple myeloma cell lines against the NCATS MIPE library collection: KMS11_JCRBsus cell viability assay (AID 1919873); note: nearly all actives have a fitted effect of over 50% in size
Method in brief: as §1

[11] = Quantitative High-Throughput drug screen in 47 multiple myeloma cell lines against the NCATS MIPE library collection: KMS28BM_JCRB cell viability assay (AID 1919874); note: nearly all actives have a fitted effect of over 35% in size
Method in brief: as §1

[12] = Quantitative High-Throughput drug screen in 47 multiple myeloma cell lines against the NCATS MIPE library collection: OPM2_DSMZ cell viability assay (AID 1919872); note: nearly all actives have a fitted effect of over 30% in size
Method in brief: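 Approved and investigational drugs from MIPE 4.0 were added by pin tool to 500 cells per well. After 48 hours at 37C, ATP-based CellTiter-Glo luminescence indicated remaining viability.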

[13] = Quantitative High-Throughput drug screen in 47 multiple myeloma cell lines against the NCATS MIPE library collection: OCIMY7_PLB cell viability assay (AID 1918987); settings: OCI-MY7 myeloma viability, CellTiter-Glo ATP, 48 h; viability (% of DMSO): at 45.8 µM (top of the series); note: nearly all actives have a fitted effect of over 65% in size
Method in brief: as §1

[14] = Quantitative High-Throughput drug screen in 47 multiple myeloma cell lines against the NCATS MIPE library collection: U266_ATCC cell viability assay (AID 1919864); note: nearly all actives have a fitted effect of over 35% in size
Method in brief: as §1

[15] = Quantitative High-Throughput drug screen in 47 multiple myeloma cell lines against the NCATS MIPE library collection: PCM6_Riken cell viability assay (AID 1919870); note: nearly all actives have a fitted effect of over 30% in size
Method in brief: as §1
Potency is the fitted concentration of half-maximal effect.

Cc1ccc(S(=O)(=O)OCC(=O)Nc2ccc(C(=O)O)c(O)c2)cc1
active: Potency [1] 18.7 µM | Potency [4] 3.72 µM | Potency [5] 7.43 µM | Potency [6] 16.6 µM | Potency [7] 9.35 µM | Potency [8] 20.9 µM
inactive: Potency [2] | viability [3] 102% | Potency [9] | Potency [10] | Potency [11]

CCC[C@H](Nc1nc(-c2ccc(NC(=O)NCC)c(OC)c2)ncc1C)c1cccnc1
active: Potency [1] 0.0166 µM | Potency [3] 0.003 µM | Potency [7] 0.001 µM | Potency [8] 0.001 µM | Potency [9] 0.0264 µM | Potency [12] 0.0083 µM | Potency [10] 0.0012 µM

COc1cccc(OC)c1-c1cc(C(=O)NC2(C(=O)O)C3CC4CC(C3)CC2C4)nn1-c1ccnc2cc(Cl)ccc12 (configuration not stated)
inactive: Potency [1] | Potency [2] | Potency [4] | Potency [5] | Potency [6] | Potency [7] | Potency [8] | Potency [9] | Potency [10]

c1cc(OCCN2CCCCC2)cc(-c2n[nH]c3ccc(-c4ncn[nH]4)cc23)c1
active: Potency [13] 5.26 µM | Potency [14] 18.7 µM | Potency [4] 5.26 µM | Potency [5] 8.33 µM | Potency [6] 11.8 µM | Potency [8] 10.5 µM | Potency [15] 16.6 µM | Potency [10] 16.6 µM

COc1c(C)c2c(c(O)c1CC=C(C)CCC(=O)O)C(=O)OC2
inactive: Potency [15]
active: Potency [1] 7.43 µM | Potency [3] 5.26 µM | Potency [14] 8.33 µM | Potency [4] 3.32 µM | Potency [6] 5.9 µM | Potency [8] 3.32 µM | Potency [9] 7.43 µM | Potency [12] 11.8 µM | Potency [11] 2.64 µM

CC1(C)[C@H]2CC[C@]3(C)[C@@H](C(=O)C=C4[C@@H]5C[C@@](C)(C(=O)O)CC[C@]5(C)CC[C@]43C)[C@@]2(C)CC[C@@H]1O
active: Potency [3] 11.8 µM
inactive: Potency [2] | Potency [14] | Potency [4] | Potency [5] | Potency [6] | Potency [7] | Potency [8] | Potency [15] | Potency [9] | Potency [12] | Potency [10] | Potency [11]

N#Cc1ccc(Oc2ccc3c(c2)COB3O)cc1
active: Potency [4] 16.6 µM | Potency [8] 20.9 µM
inactive: viability [3] 113% | Potency [14] | Potency [9] | Potency [12]

C=CC(=O)Nc1cccc(Sc2nc(Nc3ccc(N4CCN(C)CC4)cc3)ncc2Cl)c1
active: Potency [3] 37.2 µM | Potency [4] 0.526 µM | Potency [5] 1.05 µM

CC(C)(C)c1[nH]cnc1C=c1[nH]c(=O)c(=Cc2ccccc2)[nH]c1=O
inactive: Potency [5] | Potency [12] | Potency [10]

CNC(=O)c1c(-c2ccc(F)cc2)oc2cc(N(CCO)S(C)(=O)=O)c(C3CC3)cc12
active: Potency [4] 18.7 µM | Potency [5] 20.9 µM

CN(C)CCOc1cc(-c2cn[nH]c2)ccc1NC(=O)C1COc2ccccc2O1 (configuration not stated)
inactive: viability [3] 131% | Potency [9]
active: Potency [5] 2.35 µM | Potency [7] 6.62 µM | Potency [8] 16.6 µM | Potency [15] 4.69 µM | Potency [11] 5.9 µM

CCn1c(-c2nonc2N)nc2cncc(CNC3CCNCC3)c21
active: Potency [1] 18.7 µM | Potency [8] 5.9 µM | Potency [15] 4.18 µM | Potency [11] 20.9 µM
inactive: Potency [14]

CC[C@@H]([C@H](C)O)n1ncn(-c2ccc(N3CCN(c4ccc(OCC5CO[C@@](Cn6cncn6)(c6ccc(F)cc6F)C5)cc4)CC3)cc2)c1=O (some centres not stated)
active: Potency [1] 18.7 µM | Potency [4] 20.9 µM | Potency [6] 23.5 µM | Potency [8] 10.5 µM | Potency [10] 11.8 µM
inactive: Potency [14]

Cn1cnc(-c2cc3nccc(Oc4ccc(NC(=S)NC(=O)Cc5ccccc5)cc4F)c3s2)c1
active: Potency [2] 18.7 µM | Potency [7] 0.132 µM | Potency [8] 13.2 µM | Potency [10] 20.9 µM

C[C@H]1O[C@@H](n2cc(F)c(=O)[nH]c2=O)[C@H](O)[C@H]1O
active: Potency [2] 11.8 µM | Potency [5] 8.33 µM | Potency [6] 0.59 µM | Potency [8] 1.87 µM | Potency [9] 9.35 µM | Potency [10] 7.43 µM
inactive: Potency [4] | Potency [11]

Cc1cc(C(C)Nc2ccccc2)c2nc(N3CCOCC3)cc(=O)n2c1 (configuration not stated)
active: Potency [2] 20.9 µM | Potency [4] 1.05 µM | Potency [6] 3.32 µM
inactive: Potency [14] | Potency [9] | Potency [12]

Cc1ccc(C(=O)N(CCCN)[C@@H](c2nc3cc(Cl)ccc3c(=O)n2Cc2ccccc2)C(C)C)cc1
inactive: Potency [10]
active: Potency [3] 23.5 µM | Potency [14] 26.4 µM

CCOC(=O)[C@H](CCc1ccccc1)N[C@@H](C)C(=O)N1CCCC1C(=O)O (some centres not stated)
active: Potency [14] 20.9 µM | Potency [4] 23.5 µM | Potency [5] 23.5 µM | Potency [6] 20.9 µM | Potency [15] 26.4 µM
inactive: Potency [2] | Potency [8] | Potency [9] | Potency [11]

CCC(=O)NCC[C@@H]1CCc2ccc3c(c21)CCO3
inactive: viability [3] 137% | Potency [4] | Potency [5] | Potency [6] | Potency [7] | Potency [8] | Potency [9] | Potency [11]

CN[C@@H]1[C@@H](O)[C@@H](O[C@@H]2[C@@H](O)[C@H](O[C@H]3O[C@H](CN)[C@@H](O)[C@H](O)[C@@H]3O)[C@@H](N)C[C@@H]2NC(=O)[C@@H](O)CN)OC[C@]1(C)O
inactive: Potency [2] | Potency [4] | Potency [5] | Potency [6] | Potency [8] | Potency [15] | Potency [9] | Potency [12]
active: Potency [14] 18.7 µM
